{"source": "PubChem BioAssay (EPA / NIEHS)", "note": "Activity calls are given as the source filed them. How the source made its calls: active means hit-call score of the fitted dose curve at least 0.9, where 1 is the maximum; inactive means score below 0.9."}
{"experiment": "Tanguay_ZF_120hpf_DP24: Oregon State University Tanguay Lab 24 Hour Post-fertilization zebrafish Assay for Delayed Development (AID 2284390)", "procedure": "Tanguay_ZF_120hpf is a whole embryo, multiplexed endpoint assay using zebrafish larvae exposed for 120 hours post fertilization on a 96-well plate.Tanguay_ZF_120hpf_DP24 is […] measured or calculated from the Tanguay_ZF_120hpf assay. It is designed to make measurements of zebrafish development as detected with brightfield microscopy of developing zebrafish embryos.Data from the assay component Tanguay_ZF_120hpf_DP24 was analyzed into 1 assay endpoints. This assay endpoint, Tanguay_ZF_120hpf_DP24, was analyzed in the positive analysis fitting direction relative to DMSO as the negative control and baseline of activity. Using a type of morphology reporter, gain-of-signal activity can be used to understand changes in developmentals as they relate to the whole embryo. To generalize the intended target to other relatable targets, this assay endpoint is annotated to the zebrafish development intended target family, where the subfamily is embryonic morphogenesis.\nZebrafish husbandry: Tropical 5D wild-type adult zebrafish were housed in at an approximate density of 1000 per 100 gallon tank at the Sinnhuber Aquatic Research Laboratory, Oregon State University, Corvallis, OR. Each tank was kept at standard laboratory conditions of 28C on a 14-h light/10-h dark photoperiod in fish water consisting of reverse osmosis water supplemented with a commercially available salt (Instant Ocean). Spawning funnels were placed into the tanks the night prior, and embryos were collected and staged. To increase bioavailability, the chorion was enzymatically removed using pronase (63.6mg/ml, >/= 3.5U/mg, Sigma-Aldrich: P5147) at 4 hours post fertilization (hpf) using a custom automated dechorionator.Chemical exposures: Six hpf dechorionated embryos were placed 1 embryo per well in a 96-well plate prefilled with 90 ul of EM using automated embryo placement systems (AEPS). Ten microliters of each row of dilution plate 2 was added to 2 exposure plates. The final DMSO concentration used was 0.64% (vol/vol). Thirty-two embryos were also exposed to 5uM trimethyltin chloride (positive control). Plates were sealed to prevent evaporation and foil covered to reduce light exposure and kept in a 28C incubator. Embryos were statically exposed until 120 hpf. At 24 hpf, embryos were assessed for photomotor response using a custom photomotor response analysis tool (PRAT) and for developmental toxicity endpoints (MO24: mortality at 24 hpf, DP: developmental progression, SM: spontaneous movement, and NC: notochord distortion). At 120 hpf, locomotor activity was measured using Viewpoint Zebralab and assessed for 13 endpoints. Zebrafish acquisition and analysis program (ZAAP), a custom program designed to inventory, acquire, and manage zebrafish data, was used to collect developmental endpoints as either present or absent (i.e., binary responses were recorded). If mortality occurred for an embryo (at either 24 or 120 hpf), the non-mortality endpoints were not measured."}
{"smiles": "COC(F)(C(F)F)C(F)(F)F", "note": "(configuration not stated)", "outcome": "inactive"}
{"smiles": "FC(F)(F)C(F)(F)C(F)(F)C(F)(F)C(F)(F)C(F)(F)CC[Si](Cl)(Cl)Cl", "outcome": "inactive"}
{"smiles": "C=CC(=O)OCCC(F)(F)C(F)(F)C(F)(F)C(F)(F)F", "outcome": "inactive"}
{"smiles": "NC(=O)C(F)(F)C(F)(F)C(F)(F)C(F)(F)C(N)=O", "outcome": "inactive"}
{"smiles": "O=C(F)C1(F)C(F)(F)C(F)(F)C(F)(F)C(F)(F)C1(F)F", "outcome": "inactive"}
{"smiles": "O=C(O)C(F)(F)C(F)(F)C(F)(F)OC(F)(C(F)(F)F)C(F)(F)F", "outcome": "inactive"}
{"smiles": "C=CC(=O)OCC(F)(F)C(F)(F)C(F)(F)COC(=O)C=C", "AC50": "14.1 µM (active)"}
{"smiles": "O=C(O)C(F)(F)C(F)(F)C(F)(F)C(=O)O", "outcome": "inactive"}
{"smiles": "OCCCC(F)(F)C(F)(F)C(F)(F)C(F)(F)C(F)(F)C(F)(F)C(F)(F)C(F)(F)F", "outcome": "inactive"}
{"smiles": "C=CC(=O)OCC(F)(F)C(F)(F)C(F)(F)C(F)(F)C(F)(F)C(F)(F)C(F)(F)C(F)F", "outcome": "inactive"}
{"smiles": "NC(=O)C(F)(F)C(F)(F)C(F)(F)F", "outcome": "inactive"}
{"smiles": "NS(=O)(=O)C(F)(F)C(F)(F)C(F)(F)C(F)(F)C(F)(F)C(F)(F)F", "AC50": "57.6 µM (active)"}
{"smiles": "CCN(CCO)S(=O)(=O)C(F)(F)C(F)(F)C(F)(F)C(F)(F)C(F)(F)C(F)(F)C(F)(F)C(F)(F)F", "outcome": "inactive"}
{"smiles": "CCOC(=O)CC(=O)C(F)(F)C(F)(F)F", "outcome": "inactive"}
{"smiles": "OCC(O)CC(F)(F)C(F)(F)C(F)(F)C(F)(F)F", "note": "(configuration not stated)", "outcome": "inactive"}
{"smiles": "OCC(O)CC(F)(F)C(F)(F)C(F)(F)C(F)(F)C(F)(F)C(F)(F)C(F)(F)C(F)(F)F", "note": "(configuration not stated)", "outcome": "inactive"}
{"smiles": "O=S(=O)(O)CCC(F)(F)C(F)(F)C(F)(F)C(F)(F)C(F)(F)C(F)(F)C(F)(F)C(F)(F)F", "AC50": "79.2 µM (active)"}
{"smiles": "NC(=O)C(F)(F)C(F)(F)C(F)(F)C(F)F", "outcome": "inactive"}
{"smiles": "FC(F)(F)C(F)(F)C(F)(F)CC1CO1", "note": "(configuration not stated)", "outcome": "inactive"}
{"smiles": "O=C(O)C(F)(F)C(F)(F)C(F)(F)OC(F)(F)F", "outcome": "inactive"}
{"smiles": "OCC(F)(F)C(F)(F)C(F)(F)C(F)(F)C(F)(F)C(F)(F)CO", "outcome": "inactive"}
{"smiles": "FC(F)(F)C(F)(F)C(F)(F)C(F)(F)C(F)(F)C(F)(F)C(F)(F)CCI", "outcome": "inactive"}
{"smiles": "O=C(O)CCC(F)(F)C(F)(F)C(F)(F)F", "outcome": "inactive"}
{"smiles": "OCCCCC(F)(F)C(F)(F)C(F)(F)C(F)(F)F", "outcome": "inactive"}
{"smiles": "NC(O)(C(F)(F)F)C(F)(F)F", "outcome": "inactive"}
{"smiles": "O=S(=O)(Cl)C(F)(F)C(F)(F)C(F)(F)C(F)(F)C(F)(F)C(F)(F)C(F)(F)C(F)(F)F", "outcome": "inactive"}
{"smiles": "O=C(O)CCC(F)(F)C(F)(F)C(F)(F)C(F)(F)C(F)(F)C(F)(F)C(F)(F)F", "outcome": "inactive"}
{"smiles": "CO[Si](C)(CCC(F)(F)C(F)(F)C(F)(F)C(F)(F)C(F)(F)C(F)(F)F)OC", "outcome": "inactive"}
{"smiles": "O=S(=O)(O)CCC(F)(F)C(F)(F)C(F)(F)C(F)(F)F", "outcome": "inactive"}
{"smiles": "CN(C(=O)C(F)(F)C(F)(F)C(F)(F)F)[Si](C)(C)C", "outcome": "inactive"}
{"smiles": "O=S(=O)(OCC(F)(F)F)C(F)(F)C(F)(F)C(F)(F)C(F)(F)F", "outcome": "inactive"}
{"smiles": "OC(O)C(F)(F)C(F)(F)F", "outcome": "inactive"}
{"smiles": "CNS(=O)(=O)C(F)(F)C(F)(F)C(F)(F)C(F)(F)C(F)(F)C(F)(F)C(F)(F)C(F)(F)F", "outcome": "inactive"}
{"smiles": "OCC(F)(F)C(F)(F)C(F)(F)CO", "outcome": "inactive"}
{"smiles": "NC(=O)C(F)(F)C(F)(F)C(F)(F)C(F)(F)C(F)(F)C(F)(F)C(F)(F)F", "outcome": "inactive"}
{"smiles": "OCC(F)(F)C(F)(F)C(F)(F)C(F)(F)C(F)(F)C(F)(F)C(F)(F)C(F)(F)CO", "outcome": "inactive"}
{"smiles": "C[Si](Cl)(Cl)CCC(F)(F)C(F)(F)C(F)(F)C(F)(F)C(F)(F)C(F)(F)F", "outcome": "inactive"}
